Screens from PubChem BioAssay.
PostGolgi yeast = growth inhibition of a yeast mutant, post-Golgi transport screen; inhibition, % at 10 µM; 0.9% of 98,000 active; post-Golgi transport phenotypic cell assay;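 note: yeast cells grown in 1536-well plates; yeast grown about 18 h at 30C before absorbance read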
CYP2C19 inh = inhibitors of human CYP2C19; CYP2C19 Supersomes, luciferin-H EGE luminescence, 30 min; inhibition, % at 5 µM; 21% of 96,000 active;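 active = CYP2C19 inhibition above a set limit at 5 µM in the primary screen, cut at about 50% in these data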
Target sequence (P33261 whole entry, looked up): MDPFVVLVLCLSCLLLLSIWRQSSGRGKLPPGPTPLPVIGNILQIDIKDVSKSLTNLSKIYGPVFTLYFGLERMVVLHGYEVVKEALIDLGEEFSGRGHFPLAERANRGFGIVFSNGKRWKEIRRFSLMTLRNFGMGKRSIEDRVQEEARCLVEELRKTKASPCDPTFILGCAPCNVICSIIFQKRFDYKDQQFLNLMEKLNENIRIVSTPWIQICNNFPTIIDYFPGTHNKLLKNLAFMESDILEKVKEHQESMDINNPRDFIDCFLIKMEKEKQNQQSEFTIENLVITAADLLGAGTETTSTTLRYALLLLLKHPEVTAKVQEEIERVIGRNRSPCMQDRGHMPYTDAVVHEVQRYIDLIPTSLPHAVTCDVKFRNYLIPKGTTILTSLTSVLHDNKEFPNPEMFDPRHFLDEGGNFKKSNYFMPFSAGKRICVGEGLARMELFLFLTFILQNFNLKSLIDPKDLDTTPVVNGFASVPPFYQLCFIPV
PostGolgi ctrl = yeast control strain growth, post-Golgi counter-screen; efflux-deficient yeast background strain, growth absorbance A615, 16 h; inhibition, % at 10 µM; 5% of 98,000 active; AID 738
CYP2C9 act = activators of human CYP2C9 | P11712 | activation factor at 5 µM | AID 1024 | recombinant CYP2C9, luciferin-H conversion, luminescence; stronger effect = higher value; factor 1 = untreated enzyme, 0 = blocked | 1.4% of 96,000 active;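 active = activation factor of 2 or more for CYP2C9 at a 5 µM dose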
CYP2C19 activ = increases human CYP2C19 enzyme activity | P33261 | recombinant CYP2C19, luciferin-H EGE luminescence; stronger effect = higher value; 0 = fully inhibited enzyme, 1 = untreated enzyme | activation factor at 5 µM | 96,000 tested, under 10 active;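 active = activation factor of at least 2 at 5 µM in the primary screen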
CYP2C9 inhib = inhibitors of human CYP2C9. P11712. 20% of 96,000 active. inhibition, % at 5 µM. CYP2C9 Supersomes, luciferin-H conversion, luminescence;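 active = blocking of liver enzyme CYP2C9 beyond about 50% at 5 µM, limit read from the data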
Hits are given with their value; - = inactive; . = no result given. This is a sample that favours compounds with a hit; in the whole collection about 32% have one here. Cut-off read from the data, not from the text of the source, unless noted: active = inhibition above about 30%; inactive = the rest.

SMILES	PostGolgi yeast	CYP2C19 inh	PostGolgi ctrl	CYP2C9 act	CYP2C19 activ	CYP2C9 inhib
Cc1cc(C)c(C#N)c(N2CCN(Cc3ccc4c(c3)OCO4)CC2)n1	-	-	-	-	-	-
CC(C)(C)NC(=O)NC(=O)COC(=O)c1ccco1	-	-	-	-	-	-
CCC(CCC(=O)Nc1ccn(-c2ccccc2)n1)C(=O)O (stereo unspecified)	-	-	-	-	-	-
N#CCc1c(C#N)c(N)nc(N2CCN(Cc3ccc4c(c3)OCO4)CC2)c1C#N	-	-	-	-	-	54
Nc1nc(CSc2nnnn2-c2ccccc2)nc(N2CCCc3ccccc32)n1	-	.	56.9	.	.	.
N#Cc1cc2c(nc1SCC(O)CS(=O)(=O)Cc1ccccc1)CCCC2 (stereo unspecified)	-	-	-	-	-	58
Clc1ccc(-c2nc3ncccn3c2Nc2ccc3c(c2)OCO3)cc1	-	-	-	-	-	-
CCN(CC)S(=O)(=O)c1ccc(NC(=O)C(OC)c2ccccc2)cc1 (stereo unspecified)	-	-	-	-	-	55.0
COc1ccc(O)c(C(=O)c2cnc3onc(C)c3c2)c1	-	83	-	-	-	-
CC1CN(S(=O)(=O)c2ccc(NC(=O)CCCN3C(=O)c4ccccc4C3=O)cc2)CC(C)O1 (stereo unspecified)	-	-	-	-	-	50
COc1ccccc1-c1nc(-c2ccccn2)no1	-	79.1	-	-	-	-
CSc1nc(N)nc(SCC(=O)CC(=O)OC(C)C)c1C#N	-	-	-	-	-	-
COc1c(S(=O)(=O)N2CCCC2)ccc(Cl)c1Cl	-	88	-	2.4	-	-
O=C(Nc1cccnc1)c1cc(-c2ccc3c(c2)OCO3)on1	-	-	-	-	-	-
COc1ccc(/C(O)=C2\C(=O)C(=O)N(CCCN(C)C)C2c2ccccc2F)cc1Cl (stereo unspecified)	.	-	.	-	-	-
CC1CCC(NC(=O)c2cc3c(=O)n(C)c4ccccc4c3n2C)CC1 (stereo unspecified)	-	-	-	-	-	-
O=C(CCCn1c(=S)[nH]c2cc3c(cc2c1=O)OCO3)N1CCN(c2ncccn2)CC1	-	-	43	-	-	50
O=C(Cc1ccccc1)N1CCc2ccccc21	-	82.4	-	-	-	-
O=C(C1CCN(S(=O)(=O)c2cccnc2)CC1)N1CCCCC1	-	-	-	-	-	-
CC(=O)Nc1c(C)nn(-c2ccc(C)c(C)c2)c1C	-	-	-	-	-	-
CC(=O)NCCn1c(SCc2ccccc2C)nc2ccccc2c1=O	-	78.6	-	-	-	98.5
FC(F)(F)c1cc(C(F)(F)F)n2nc(-c3sccc3-n3cccc3)cc2n1	-	-	-	-	-	-
O=C(C1CC1)N1CCc2cc(Br)cc(S(=O)(=O)NCc3ccc4c(c3)OCO4)c21	-	67	-	-	-	-
O=C(Nc1ccn(Cc2ccccc2F)n1)c1ccc(COc2ccccc2Cl)cc1	-	79	-	-	-	86
Cc1nc(SCc2ccc([N+](=O)[O-])cc2)nc2ccccc12	-	-	-	-	-	-
SMILES	PostGolgi yeast	CYP2C19 inh	PostGolgi ctrl	CYP2C9 act	CYP2C19 activ	CYP2C9 inhib
COc1ccc(CC(=O)Nc2nc3ccccc3s2)cc1S(=O)(=O)N1CCOCC1	-	76.3	-	-	-	64.1
O=[N+]([O-])c1cccc(-c2nc(-c3ccccc3)c(-c3cccs3)[nH]2)c1	-	-	-	-	-	-
CC(=O)N1C(Nc2ccc(Cl)cc2)CCN1c1ccccc1 (stereo unspecified)	-	-	-	-	-	-
COC(=O)CSc1nc2cc3c(cc2cc1C)OCCO3	-	-	36	-	-	-
O=C(NCc1cccnc1)NC1(C(F)(F)F)Oc2ccc(Cl)cc2O1 (stereo unspecified)	-	91	-	-	-	58
CCC(=O)c1ccc(OCC(=O)N2CCc3cc(OC)c(OC)cc3C2)cc1	-	-	-	-	-	-
O=C(Nc1cc(S(=O)(=O)N2CCOCC2)ccc1Cl)C(=O)c1c(-c2ccccc2)cc2ccccn12	93	-	100	-	-	70
Cc1cccc(-c2noc(CCCC(=O)N3CCOCC3)n2)c1	-	52	-	-	-	-
c1ccc(Cn2nnnc2C(c2cccs2)N2CCc3ccccc3C2)cc1 (stereo unspecified)	-	92	-	-	-	70
Cc1ccc(NC2c3ccccc3C(=O)N2CCN2CCOCC2)cc1 (stereo unspecified)	-	82	-	-	-	-
Fc1cccc(Nc2nc3ccccc3n3nnnc23)c1	-	-	-	-	-	-
Cc1nc(SCC(=O)NCC2CCCO2)c2oc3ccccc3c2n1 (stereo unspecified)	-	52	-	-	-	-
Clc1c(-c2nnc3n2CCC3)sc2ccccc12	-	-	-	3	-	-
CC(C)CC(C(=O)NC(=O)NCc1ccccc1)N1C(=O)c2ccccc2C1=O (stereo unspecified)	-	-	-	-	-	-
COc1ccc(CN2CCC(C(=O)N3CCN(c4ccccc4F)CC3)CC2)cc1OC	-	.	-	.	.	.
COc1cc(OC)c(NC2c3ccccc3C(=O)N2c2cc(C)ccn2)cc1Cl (stereo unspecified)	-	.	33	.	.	.
COc1ccc(C2CC(=O)N3CN(c4ccccc4F)CSC3=C2C#N)cc1OC (stereo unspecified)	-	-	-	-	-	84
CC(=O)N1CCN(c2nc(-c3ccco3)c3c(c2C#N)CC(C)(C)SC3)CC1	-	-	-	-	-	78
COc1ccc(N(CC(=O)NCc2ccco2)S(=O)(=O)c2c(C)nn(C)c2C)cc1	-	75	-	-	-	-
CNC(=O)COC(=O)c1ccccc1Oc1ccccc1	-	-	-	-	-	-
Cc1csc(SCC(=O)Nc2cccc3nsnc23)n1	-	55	-	-	-	77
O=C(NC1CCCCC1)c1nc2c(nnn2Cc2ccccc2Cl)c(=O)[nH]1	-	.	-	.	.	.
CCOC(=O)CSC1=C(C#N)C(c2ccc(C)cc2)C(C(=O)OC)C(=O)N1 (stereo unspecified)	-	54	-	-	-	-
COc1cccc(OC)c1C(=O)N1CCN(Cc2ccccc2C)CC1	-	79	-	-	-	74
O=C(NCc1ccco1)c1nnc(Cc2ccc(F)cc2)o1	-	.	-	.	.	.
SMILES	PostGolgi yeast	CYP2C19 inh	PostGolgi ctrl	CYP2C9 act	CYP2C19 activ	CYP2C9 inhib
O=C(CN1C(=O)c2ccccc2S1(=O)=O)N1CCN(Cc2ccc3c(c2)OCO3)CC1	-	-	-	-	-	-
Cc1nnc(SCC(=O)c2cc(C)n(-c3c(C)n(C)n(-c4ccccc4)c3=O)c2C)s1	-	-	-	-	-	-
O=C(Nc1ccc(N2CCN(C(=O)c3ccccc3)CC2)cc1)c1cc2ccccc2o1	-	-	-	-	-	-
Cc1nc(CS(=O)c2ccc(Cl)cc2)cc(NCc2ccc(Cl)cc2Cl)n1 (stereo unspecified)	-	91	35	-	-	96
O=[N+]([O-])c1cccnc1N1CCC(c2cc(-c3ccc(Cl)cc3)n[nH]2)CC1	-	-	69	-	-	-
CC(C)(C)c1ccc(C(=O)NNC(=O)C(=O)N2CCCCC2)cc1	-	-	-	-	-	-
COc1cccc2c1C(=O)O/C2=C/c1ccc2c(c1)OCO2	-	62	-	-	-	55
